Bioassay records: PubChem, National Center for Advancing Translational Sciences (NCATS)
Shown are actives, neighbours in structure and some others; about 2.9% of the full set was active somewhere.
DRD3 agonist: D3 dopamine receptor (human) agonism; D3R DiscoveRx beta-arrestin cells, luminescence, 90 min; P35462; actives 0.58% (n = 410,000); max activation, %; in the data active means max activation above about 30%; further: 0% is about no effect
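Agonist-mode cell screen: cells plated at 1500/well and incubated overnight at 37 °C, then exposed to library compounds for 90 min at 37 °C. Detection reagent was added for 30–60 min at room temperature, and luminescence was read.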
TRPML1 ag: human mucolipin-1 channel agonism. Q9GZU1. TRPML1-expressing cells, Ca2+ dye fluorescence, FDSS. activation, % (test concentration not listed). actives 0.12% (n = 410,000); in the data active means activation above about 50%; inconclusive means mostly about 30% to 49%; further: 0% is about no effect
Target sequence (Q9GZU1 whole entry, looked up): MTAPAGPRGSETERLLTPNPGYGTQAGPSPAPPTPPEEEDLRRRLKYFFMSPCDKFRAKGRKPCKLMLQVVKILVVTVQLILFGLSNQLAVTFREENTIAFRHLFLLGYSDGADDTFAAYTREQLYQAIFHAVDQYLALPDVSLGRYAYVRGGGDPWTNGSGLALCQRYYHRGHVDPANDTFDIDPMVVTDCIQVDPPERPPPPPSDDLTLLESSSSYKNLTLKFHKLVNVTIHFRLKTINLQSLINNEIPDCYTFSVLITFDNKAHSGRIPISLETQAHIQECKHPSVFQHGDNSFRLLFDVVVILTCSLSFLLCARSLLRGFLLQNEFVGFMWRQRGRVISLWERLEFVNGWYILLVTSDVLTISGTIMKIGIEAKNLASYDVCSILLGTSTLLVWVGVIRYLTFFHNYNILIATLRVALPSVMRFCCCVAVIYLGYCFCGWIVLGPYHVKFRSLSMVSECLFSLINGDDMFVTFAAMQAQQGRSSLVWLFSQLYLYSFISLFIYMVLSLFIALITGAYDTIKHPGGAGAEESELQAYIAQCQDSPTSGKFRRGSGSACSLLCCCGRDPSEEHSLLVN
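Calcium fluorescence on an FDSS kinetic reader gave the read-out. Tet-induced TRPML1-DL cells were plated overnight, dye-loaded (Ca8 with quencher, 45-90 min, room temperature, dark), then read 110 s after compound addition, and again 110 s after 4uM final 54-4 (EC80).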
D3 antag: blocks the human D3 dopamine receptor. P35462. D3R cells, DiscoveRx beta-arrestin luminescence, antagonist mode; active compounds read low. max response, negative = inhibition, %. actives 2.5% (n = 360,000). AID 652054; in the data active means max response below about -50%; inconclusive means no clear call, values can overlap the other calls; further: on the % scale 0 is the no-effect control and ±100 the full control effect
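Cells expressing the human receptor were seeded at 1500 cells/well, incubated overnight at 37 degrees C in 5% CO2, then exposed to library compounds with dopamine controls for 90 minutes at 37 degrees C before luminescent detection.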
TRPML1 inh: blocks the human TRPML1 channel. Q9GZU1. TRPML1-inducible cells, Ca2+ dye fluorescence, FDSS; active compounds read low; inhibition of EC80 agonist-evoked calcium signal. activity change, negative = inhibition, % (concentration not given with the values). actives 0.02% (n = 390,000); in the data active means activity change below about -50%; inconclusive means between about -30% and that limit;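 further: stimulus is agonist 54-4 at its EC80 concentration; on the % scale 0 is the no-effect control and ±100 the full control effect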
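TRPML1-DL cells, Tet-induced overnight (~16 h, 37 °C) at 1,500 cells/well, were loaded with Ca8 no-wash dye plus quencher for 45-90 min at room temperature. Compounds were pinned during FDSS kinetic reading; agonist 54-4 at EC80 (4 uM final) then added.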
* = called active by the depositor; u = inconclusive; x = no result given.

SMILES	DRD3 agonist	TRPML1 ag	D3 antag	TRPML1 inh
COc1ccc([N+](=O)[O-])cc1NC(=O)CCN1CCN(c2ccccc2)CC1	75*	1	-25	-13
CCOc1ccc(C2NC(=O)C(C#N)=C(S)N2c2ccc(OC)cc2)cc1OC (configuration not stated)	0	-1	-68*	11
CCOc1ccc(C(c2c(O)cc(C)n(CCOC)c2=O)N2CCN(c3ccccc3)CC2)cc1 (configuration not stated)	-10	-1	x	11
CCN1CCN(CCOc2ccc(Br)cc2C)CC1	-26	0	u	-3
Cc1ccccc1S(=O)(=O)Cc1ccc(C(=O)NCCN2CCN(Cc3ccccc3)CC2)o1	-5	-1	-51*	27
CC(C)(C)n1ncc2c(=O)n(Cc3ccccc3CS(=O)(=O)c3ccccc3)cnc21	x	1	x	-7
Cc1ccc2nc3c(c(N)c2c1)CCN3C	-15	1	u	-1
O=C(NCc1ccccc1)C1CCN(C(=O)c2cnn(-c3ccccc3)c2-n2cccc2)CC1	3	1	x	1
COc1c(Br)cc(Br)cc1/C=N/NC(=O)c1ccncc1	-9	-1	-80*	-12
Cc1ccn2c(CNCC3OCCc4ccccc43)c(C(=O)N3CCCCCC3)nc2c1 (configuration not stated)	-13	-1	-81*	16
COc1ccc(C)cc1NC(=O)NCCC1=CCCCC1	-30	-1	-72*	-6
COc1ccc(-c2nnc(SCC(=O)Nc3cc(OC)ccc3OC)nc2-c2ccc(OC)cc2)cc1	1	2	x	-20
O=C(NC1CC1)c1ccc2nc(-c3ccco3)c(-c3ccco3)nc2c1	x	1	x	x
CCN(CC)S(=O)(=O)c1cccc(NC(=O)COc2ncnc3sccc23)c1	-2	1	-63*	-5
CCCS(=O)(=O)N1CCCC(C(=O)NCCCN2CCN(c3cccc(Cl)c3)CC2)C1 (configuration not stated)	0	0	-25	-13
C=C1C=C(C(F)F)n2ncc(C(=O)NCc3ccc(Cl)cc3)c2N1	x	-1	x	x
COc1ccccc1OCCCN1CCC(C(O)(c2ccccc2)c2ccccc2)CC1	-16	6	-85*	x
COc1cc(N2C(=O)C=CC2=O)c(OC)cc1Cl	-30	2	-89*	41
CCOc1ccccc1C(=O)N1CCC(c2nc3ccccc3o2)CC1	9	2	x	-7
O=c1ccn([C@@H]2O[C@H](CNCC3=Cc4cc(O)ccc4OC3)[C@@H](O)[C@H]2O)c(=O)[nH]1	55*	3	47	3
O=C(COc1cccc(Cl)c1)N1CCC(c2nc3ccccc3s2)CC1	4	-1	x	-4
Cc1ccccc1COn1nnc2ccc(S(=O)(=O)N3CCOCC3)cc21	0	1	-51*	-7
N#Cc1ccc(C23CC4(C2)[C@H](CN(CC2CCCCC2)[C@@H]4c2ccccc2)C3c2ccc(Cl)nc2)cc1 (some centres not stated)	17	0	-72*	18
CC1CCCN(CCCNC(=O)c2ccc3c(c2)N(Cc2cccc(Cl)c2)C(=O)c2ccccc2S3=O)C1 (configuration not stated)	-10	1	-117*	-6
CC1(C(=O)NC2CCN(Cc3ccccc3)CC2)CCN1Cc1cc2ccccc2o1 (configuration not stated)	-11	0	-78*	x
SMILES	DRD3 agonist	TRPML1 ag	D3 antag	TRPML1 inh
CCOc1cc(C2c3c(oc4ccccc4c3=O)C(=O)N2Cc2ccc3c(c2)OCO3)ccc1O (configuration not stated)	-7	0	x	-2
Cc1ccc(S(=O)(=O)N/N=C2/CC(c3ccccc3)Oc3ccccc32)cc1[N+](=O)[O-] (configuration not stated)	-4	1	-83*	-12
CCCc1nnc(SCC(=O)N2CCCC(C)C2)n1CCOC (configuration not stated)	-7	2	-58*	7
CCOC(=O)C1(CC2CC2)CCN(Cc2ccc(OC)cc2F)CC1	-18	0	-68*	23
Cc1ccc(CNC(=O)CCC(=O)N2CC3CCCN3c3ccccc32)cc1 (configuration not stated)	-12	0	x	2
COc1ccc(CNC(=O)c2sc3nc4n(c(=O)c3c2C)CCCCC4)cc1	2	-1	x	28
COc1cc(/C=C/C(=O)c2ccc(NS(=O)(=O)c3ccc(C)cc3)cc2)cc(OC)c1O	-7	5	-18	3
O=C(CN1CCN(c2ccccc2F)CC1)c1c[nH]c2ccccc12	-3	-1	u	-8
CC1(C)C2CC=C(/C=N/NC(=S)Nc3cccnc3)C1C2 (configuration not stated)	7	1	5	-4
CCc1ccc(S(=O)(=O)/N=C2\C=C(NS(=O)(=O)c3ccccc3)C(=O)c3ccccc32)cc1	-13	2	u	u
O=C1NC(c2ccccc2)C(C(=O)c2cccs2)=C1O (configuration not stated)	-10	2	-58*	-10
O=C(C1CCCN(Cc2ccccc2F)C1)N1CCc2ccccc2C1 (configuration not stated)	-27	0	-52*	-1
